From PubChem BioAssay
Rows were chosen to be rich in hits. Some 7.1% of all compounds tested hit in one or more screens of this group.
MCF10A rereplic: A quantitative high throughput screen for small molecules that induce DNA re-replication in MCF 10a normal breast cells; MCF 10A DNA re-replication, Hoechst nuclear intensity, 48 h; Potency, µM (doses to about 46.1 µM), inactives show top-dose activity, positive = re-replication, usual class: activators; 2.9% of 350,000 active; AID 624296, 2012; further: potency means the concentration at half of the fitted maximal effect; % of control where 0% means no effect; nearly all actives have a fitted effect of over 50% in size
IL1B secr inh: qHTS for Inhibitors of Inflammasome Signaling: IL-1-beta AlphaLISA Primary Screen. THP-1 LPS/ATP IL-1B secretion, AlphaLISA, 16 h; hits give low values. AID 743279, 2014. 4.7% of 360,000 active. activity change, % at 57.5 µM; in the data active means activity change below about -50%; inconclusive means mostly about -30% to -49%; further: on the % scale 0 is the no-effect control and ±100 the full control effect
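THP-1 cells pretreated 1 hr with compounds (up to 57.5 uM final), then stimulated with LPS (250 ng/mL final) plus ATP (1.25 mM final); secreted IL-1B measured by AlphaLISA after 16 hr, decreased signal indicating inhibition.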
ATXN viability: Viability Counterscreen for Primary qHTS for Inhibitors of ATXN expression; S2 cells (HEK-293 line with an ATXN2-luciferase reporter) viability, CellTiter-Fluor protease fluorescence, 24 h; Potency, µM (doses to about 56.7 µM), actives largely listed as cytotoxic; 0.49% of 400,000 active; AID 651635, 2014; further: potency means the concentration at half of the fitted maximal effect; nearly all actives have a fitted effect of over 40% in size
ATXN2 expr inh: Primary qHTS for Inhibitors of ATXN expression. HEK-293 ATXN2-luciferase reporter, luminescence, 24 h. Potency, µM (highest dose often 57 µM), without a hit: at the highest dose activity change, negative = inhibition, actives largely listed as inhibitors. 0.72% of 360,000 active; further: potency means the concentration at half of the fitted maximal effect; on the % scale 0 is the no-effect control and ±100 the full control effect; nearly all actives have a fitted effect of over 55% in size
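qHTS (up to 57 uM final) was run with 24 h compound exposure of reporter cells at 37 °C. Each well was multiplexed: SteadyGlo luminescence measured ATXN2-luciferase expression after a fluorogenic Gly-Phe-AFC viability readout (25 uM final).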
SW480 rerep: A quantitative high throughput screen for small molecules that induce DNA re-replication in SW480 colon adenocarcinoma cells; 1.8% of 340,000 active; SW480 DNA re-replication, Hoechst DNA content imaging, 48 h; Potency, µM (titrated, usually from 46.1 µM), inactives show at the highest dose re-replication activation, usual class: activators; further: potency means the concentration at half of the fitted maximal effect; % of control where 0% means no effect; nearly all actives have a fitted effect of over 55% in size
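Quantitative HTS format with DMSO vehicle controls; 48 hr drug incubation at 37 C, then 40 min Hoechst staining and scanning imager measurement at 405 nm excitation.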
PINK1 expr mod: A Quantitative High throughput Screen to Identify Chemical Modulators of PINK1 Expression. PINK1 immunofluorescence, high-content cytometry, 24 h. AID 624263, 2012. 0.2% of 410,000 active. Potency, µM (highest dose often 76.6 µM), for inactives: at the top dose activation (PINK1 increase), hits mostly activators; active means well fitted activation curve with a large enough effect; inconclusive means small, poorly fitted or top-dose-only effect; cell line not stated here; further: potency means the concentration at half of the fitted maximal effect; % of control where 0% means no effect; nearly all actives have a fitted effect of over 65% in size
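Fluorescence from anti-PINK1 antibody, together with nuclear and cell stains, was scanned on a laser-scanning cytometer. Before staining, stable-line cells were incubated 24 hours with compounds at 5 concentrations; primary antibody 12 h at 10 degrees C.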
* = called active by the depositor; i = inactive; ? = inconclusive; . = no result shown; [ ] = dose if it differs, or a comment. Unless noted, the call rests on the fitted dose curve; in most records, active means well fitted curve in the direction sought with a large enough effect; inconclusive means small, poorly fitted or top-dose-only effect, or another doubt; inactive means no such curve, though single readings can be large; an effect the other way counts as inactive or inconclusive.

SMILES | MCF10A rereplic | IL1B secr inh | ATXN viability | ATXN2 expr inh | SW480 rerep | PINK1 expr mod
COc1ccc(N2C(=O)c3cccc4cccc(c34)C2=O)cc1 | 2% | 3 | ? | -2% | 13µM* | -2%
OCC1(Cc2cccc(C(F)(F)F)c2)CCN(Cc2cc3ccccc3o2)CC1 | 23µM* | -136* | i | -22% | ? | 3%
Cc1ccc(C)c(OCC(O)CN2CCC(Cc3ccccc3)CC2)c1 (centres undefined) | -3% | -60* | . | . | -4% | 8%
Cc1cc(-c2ccccc2)nc2oc3c(c12)NC(=O)CN(c1ccccc1)C3=O | 4% | -4 | i | -11% | 15µM* | 3%
Clc1ccc2nc(-c3ccccc3)cn2c1 | 7% | 21 | i | 4% | -3% | 1%
COc1ccccc1C(=O)Nc1ccc2c(c1)nc(CCNC(=O)c1ccco1)n2C | ? | -20 | i | -14% | 5.2µM* | 12%
CC(=O)OC1COC(n2c(O)c(N=NC(N)=S)c3ccccc32)C(OC(C)=O)C1OC(C)=O (centres undefined) | 0.65µM* | 7 | ? | -3% | ? | 2%
Nc1nonc1-n1nnc(C(=O)N/N=C/c2ccc(OCc3ccccc3)cc2)c1COc1ccc(F)cc1 | 11% | 16 | i | 2% | 0% | -1%
CCOC(=O)c1nc(NNC(=O)c2ccc([N+](=O)[O-])cc2)sc1C | 25% | -7 | ? | ? | 3.7µM* | ?
CC(=O)Nc1c(Br)cc2c(c1Br)C(=O)c1ccccc1-2 | 10% | 2 | ? | 9% | 1% | -3%
CC(C)N(Cc1nc(-c2ccc(Cl)cc2)no1)C(=O)C(c1ccccc1)c1ccccc1 | 13% | -11 | i | -22% | 24% | 7%
COCCCNCCOc1ccccc1-c1ccccc1 | 2% | -30 | ? | -16% | -2% | -1%
CN(C)CCCNc1cc(O)c2ncccc2c1 | ? | . | ? | 20µM* | ? | 1%
COc1ccc(Cc2c(-c3ccc(C)cc3)nc3ccc(Cl)cn23)c(C)c1 | . | -4 | ? | -10% | . | 32µM*
Cn1c(C(=O)NCCN2CCOCC2)cc2c(=O)n(C)c3ccccc3c21 | 0% | -8 | i | 4% | -2% | 1%
CC(=O)c1cccc(NC(=O)CN2C(=O)c3cccnc3Sc3ccccc32)c1 | . | . | i | 38% | . | 0%
C=CCOc1ccc(Br)cc1CNCCCN1CCOCC1 | 0% | -62* | ? | -19% | 0% | -1%
O=Cc1cccc(Oc2ccc([N+](=O)[O-])cc2[N+](=O)[O-])c1 | ? | 62 | ? | -9% | 13% | 8%
O=C(c1ccc2nc(-c3ccco3)c(-c3ccco3)nc2c1)N1CCN(c2ncccn2)CC1 | 13µM* | -3 | ? | -2% | 9% | 6%
COc1ccc(Br)cc1C1NC(c2ccc3c(c2)OCO3)=CC(c2cc(Cl)ccc2O)N1 (centres undefined) | . | . | . | . | . | 4%
COc1cc(OC)cc(C(=O)Nc2nc(-c3ccccc3)c(-c3ccccc3)o2)c1 | 14% | 1 | i | ? | ? | 7%
c1ccc(-c2nc3ccccn3c2NCc2ccc3c(c2)OCO3)cc1 | 23% | ? | i | 7% | 0% | 0%
O=C(Nc1ccc(C(=O)N2CCOCC2)cc1)c1cc(-c2cccnc2)nc2ccc(Br)cc12 | -1% | -53* | ? | ? | ? | 2%
COc1ccc(C(=O)N(Cc2ccccc2)Cc2ccc(OC)c(COc3ccc(NC(C)=O)cc3)c2)cc1 | . | . | . | . | . | 1%
COc1ccc(Nc2nc(-c3ccccc3)nc3ccccc23)c(OC)c1 | ? | -12 | i | -16% | ? | 3%
SMILES | MCF10A rereplic | IL1B secr inh | ATXN viability | ATXN2 expr inh | SW480 rerep | PINK1 expr mod
Cc1[nH]n(-c2ccccc2)c(=O)c1/C=N/Nc1nncc(-c2ccccc2)n1 | 3% | 40 | i | 2.8µM* | 0% | -6%[38.3 µM]
Cc1cccc(C(=O)Nc2ccc(C(=O)c3ccncc3)cc2)c1 | . | 17 | ? | . | . | 0%
Nc1c(C(=O)Nc2ccc(Cl)c(C(F)(F)F)c2)sc2nc(-c3ccncc3)ccc12 | . | . | . | . | . | 0%
COc1cccc(OC)c1CN1CCC2(CCC(CNC(=O)c3ccn(C)n3)O2)CC1 (centres undefined) | . | . | i | . | . | 0%
FC(F)Sc1ccc(NC(=S)NCc2ccccc2)cc1 | ? | -92* | i | -14%[11.3 µM] | 18% | 14µM*
O=C(Nc1ccc(Cl)cn1)c1ccccc1[N+](=O)[O-] | ? | 17 | i | -3%[11.3 µM] | 15µM* | 2%
CCOc1ccc(-c2c(C)nn3c(C)c(C(=O)Nc4ccccc4C(=O)OC)cnc23)cc1OCC | . | . | i | -4% | . | 0%
CCCCCCCCCc1nc2sc3c(c2c(=O)n1NC(=O)c1ccccc1[N+](=O)[O-])CC(C)(C)OC3 | 2.9µM* | -74* | ? | ? | 0% | ?
CC(C)N(C(=S)NCc1ccccc1)c1ccccc1 | ? | -50* | i | -20% | -4% | 1%
Cc1ccc(NC(=O)Nc2cccc([N+](=O)[O-])c2)cc1F | ? | -95* | i | -25% | 5% | ?
CCC(=O)Nc1ccc2nc(SCc3ccccc3)sc2c1 | . | . | . | . | . | 0%
O=C(/C=C/c1ccccc1)NC(=S)Nc1ccc(N2CCOCC2)c(Cl)c1 | 8% | 5 | ? | -19% | ? | ?
Cc1cccc(N(C)C(=O)Cc2c(C(=O)O)[nH]c3ccccc23)c1 | . | . | ? | -2% | . | 0%
CC12CCC(=O)C=C1CCC1C2C(O)CC2(C)C1CCC2(O)C(=O)COC(=O)COCC(=O)O (centres undefined) | 9% | -50* | i | 7% | 3% | 14%
COc1ccccc1N=NNc1ccccc1OC | . | -12 | ? | . | . | 2%
Cc1ccc(C(=O)N/C(=C\c2ccc(-c3ccccc3[N+](=O)[O-])o2)C(=O)NCCCN2CCOCC2)cc1 | ? | 58 | i | -19% | ? | 0%
CCOc1ccccc1CN1CCC(CO)(CCOc2ccccc2)CC1 | -7% | -73* | i | . | -3% | -2%
CCCn1c(NC(=O)c2cccc(C)c2C)nc2ccccc21 | ? | 9 | ? | -24% | ? | 14%
COc1ccc(NC(=S)N2CCC(Cc3ccccc3)CC2)cc1 | 7% | -58* | i | -21% | -2% | -1%
C[C@]12C=CC(=O)C=C1CC[C@@H]1[C@@H]2[C@@H](O)C[C@@]2(C)[C@H]1CC[C@]2(O)C(=O)COC(=O)CCC(=O)NCCc1ccc(O)cc1 | -1% | -56* | i | 7% | -7% | 4%
O=c1c(N2CCc3ccccc3C2)csc2ccccc12 | . | . | i | 18% | . | 2%
